# “And” between values parts separate entries of the source, which are not always exact repeats. Equal values may be shown once. In all, about 16,000 compounds went through this assay and about 40 (0.2%) were called active. Not shown: some 1% with an inconclusive outcome. The sample holds actives, similar compounds and a random draw of the others, so the mix is not that of the screen. Calls follow the shape of the dose curve; as a rule, active = well fitted activation curve with a large enough effect; inconclusive = small, poorly fitted or top-dose-only effect, or another doubt; inactive = no such curve, though single readings can be large or run the other way. More than one record can exist for a structure, and the calls need not agree.
# Molecular target: Rap guanine nucleotide exchange factor 4 (Homo sapiens) (UniProt Q8WZA2)
# Sequence (Q8WZA2 whole entry, looked up): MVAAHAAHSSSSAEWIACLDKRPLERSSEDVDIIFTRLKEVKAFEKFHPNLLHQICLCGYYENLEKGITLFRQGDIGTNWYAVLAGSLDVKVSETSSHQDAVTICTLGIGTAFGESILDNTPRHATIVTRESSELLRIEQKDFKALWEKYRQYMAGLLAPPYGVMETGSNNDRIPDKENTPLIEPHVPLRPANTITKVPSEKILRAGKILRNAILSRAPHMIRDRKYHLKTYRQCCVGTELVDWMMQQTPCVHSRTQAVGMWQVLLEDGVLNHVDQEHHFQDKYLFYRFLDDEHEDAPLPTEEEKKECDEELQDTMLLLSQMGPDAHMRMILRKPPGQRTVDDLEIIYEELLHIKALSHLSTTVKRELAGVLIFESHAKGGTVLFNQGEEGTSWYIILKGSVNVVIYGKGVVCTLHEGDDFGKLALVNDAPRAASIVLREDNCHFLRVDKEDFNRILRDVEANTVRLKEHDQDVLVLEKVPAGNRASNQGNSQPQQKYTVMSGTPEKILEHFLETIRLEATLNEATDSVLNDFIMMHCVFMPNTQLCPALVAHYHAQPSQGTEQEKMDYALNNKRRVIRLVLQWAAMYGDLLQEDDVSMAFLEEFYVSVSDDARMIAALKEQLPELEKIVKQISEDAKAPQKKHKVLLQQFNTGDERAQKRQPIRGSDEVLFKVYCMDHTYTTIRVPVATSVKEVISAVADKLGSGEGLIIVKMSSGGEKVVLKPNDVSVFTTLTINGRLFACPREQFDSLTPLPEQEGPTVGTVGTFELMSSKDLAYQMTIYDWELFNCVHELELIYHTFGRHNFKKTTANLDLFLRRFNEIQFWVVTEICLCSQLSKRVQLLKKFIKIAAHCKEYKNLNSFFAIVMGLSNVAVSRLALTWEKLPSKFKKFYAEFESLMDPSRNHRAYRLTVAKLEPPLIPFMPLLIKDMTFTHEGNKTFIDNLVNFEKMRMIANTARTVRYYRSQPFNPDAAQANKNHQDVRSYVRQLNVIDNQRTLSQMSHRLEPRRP
# Assay: Validation qHTS for agonist of cAMP-regulated guanine nucleotide exchange factor 4 (EPAC2);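 as to activation: exchange makes BODIPY-GDP fluorescence drop when released from Rap1B; series mostly up to about 150 µM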
# Conditions: EPAC2 Rap1B BODIPY-GDP exchange, fluorescence; activation: active compounds read high
# Source text: Principle Investigator: Xiaodong Cheng Ph.D.
# The University of Texas Medical Branch, […], TX
# In multi-cellular eukaryotic organisms, the effects of cAMP are transduced by two ubiquitously-expressed intracellular cAMP receptors, the classic protein kinase A/cAMP-dependent protein kinase (PKA/cAPK) and the more recently discovered exchange protein directly activated by cAMP/cAMP-regulated guanine nucleotide exchange factor (EPAC/cAMP-GEF). Both PKA and EPAC are ubiquitously expressed in all tissues, and an increase in intracellular cAMP levels will lead to the activation of both PKA and EPAC. Therefore, careful dissections of the individual role and relative contribution of EPAC and PKA within the overall cAMP signaling in various model systems are critical for further elucidating the mechanism of cAMP signaling. To date no EPAC-specific antagonists and agonist, as well as isoform-specific agonists have been reported, and developing EPAC-specific pharmacological probes to determine the physiological functions that EPAC play in the overall cAMP-mediated signaling remains a major challenge within the research field. Furthermore, identified regulators of EPAC may lead to new mechanism-based therapeutic strategies specifically targeting the EPAC / cAMP-signaling components as EPAC has been implicated to play important roles in major human pathological conditions such as diabetes, heart disease, and cancer.
# This qHTS will be used to screen the Molecular Libraries Small Molecule Repository (MLSMR) as a concentration-titration series using the NCGC unique quantitative screening (qHTS) platform to find activators for EPAC1. In addition, this assay will also be used as a counterscreen for the EPAC2 qHTS. This fluorescent based assay is developed and validated for EPAC1 that measures exchange using EPAC effector Rap1 complex with BODIPY-GDP, a GDP analog with a tethered fluorophores. Activators are identified by monitoring the change in fluorescence signal as the exchanged free BODIPY-GDP has a reduced fluorescence compared to Rap1-bound BODIPY-GDP. Increase in signal (activation) is the desired outcome for the EPAC1 agonist while no activity in this assay is desired for the EPAC2 agonist counterscreen.
# [1] de Rooij, J., Zwartkruis, F. J., Verheijen, M. H., Cool, R. H., Nijman, S. M., Wittinghofer, A., and Bos, J.L. (1998) Nature 396, 474-477.
# Briefly, three uL of reagents (100 nM EPAC2, 250 nM RAP1B-BODIPY-GDP, 50 uM GDP) were dispensed into a 1536-well Greiner black solid-bottom medium binding assay plate. Controls and test compounds (23 nL) were transferred to the plate via a Kalypsys pin tool equipped with a 1536-pin array. The plates were centrifuged at 1,000 rpm for 15 seconds followed by 5 minute incubation at room temperature. The assay plates were read at 5 minute intervals for 30 minutes in the ViewLux plate reader using 480nm excitation and 540nm emission filters. The results were normalized to the agonist positive control of 6.5 mM cAMP.
# % is scaled to controls: 0 for no effect and ±100 for the full control effect; potency is read from the fitted curve at half-maximal effect.
Structure (SMILES),Potency,activation
O=c1[nH]cc(N(CCCl)CCCl)c(=O)[nH]1,100 µM (active),
NCC(O)c1cccc(O)c1 (configuration not stated),,-5.63% (inactive)
[O]=[Cd],,-0.16% (inactive)
C[C@H]1[C@@H]2Cc3ccc(O)cc3[C@@]1(C)CCN2C,,-8.04% (inactive)
Cc1cc(O)ccc1Cl,,-10.1% (inactive) and -9.14% (inactive)
CN1CCCC2(CCN(C(=O)c3ccco3)CC2)C1,,0.865% (inactive)
CC(C)(C)c1cc(O)ccc1O,56.2 µM (active),-17% (inactive)
CCN1C[C@]2(COC)CC[C@H](OC)[C@@]34C5C[C@@H]6[C@@H](OC)C[C@@]7(OCO[C@@]7([C@@H](O)C23)[C@@H]14)C5[C@H]6OC (some centres not stated),,-3.22% (inactive)
CCOC(=O)[C@]12Cc3c(cc(OC)c(OC)c3OC)[C@H]1N(Cc1ccccc1)C(=O)c1ccccc12,,-19.3% (inactive)
O=C1/C(=C/c2ccc(N(CCCl)CCCl)cc2)Cc2ccccc21,,-1.94% (inactive)
c1cnc(N2CC3(CCNCC3)C2)nc1,,2.58% (inactive)
COc1ccc2c3c([nH]c2c1)C(C)=NCC3,,23% (inactive) and -2.23% (inactive) and 8.55% (inactive)
CC(C)C[C@H](NC(=O)[C@H](Cc1ccccc1)NC(=O)CNC(=O)[C@H](CO)NC(=O)[C@@H](N)Cc1ccc(O)cc1)C(=O)N[C@H](C(=O)O)[C@H](C)O,,9.65% (inactive)
NC(N)=NCCCCCCCCCCN=C(N)N,,-12% (inactive) and 0.499% (inactive)
COc1cc(C[C@@H](C)N)c(OC)cc1C,,-5.23% (inactive)
CN1C2CC(OC(=O)C(CO)c3ccccc3)CC1C(O)C2 (configuration not stated),,-0.713% (inactive)
CC1(C)C(O)CC(=O)[C@]2(C)C1CC(=O)[C@]1(C)C2CC[C@@]2(C)C(c3ccoc3)OC(=O)C3O[C@@]321 (some centres not stated),,-10.4% (inactive)
CC1=NCCc2c1[nH]c1cc(O)ccc21,100 µM (active),
COc1ccc2[nH]cc(CCN(C(C)C)C(C)C)c2c1,,-8.55% (inactive)
Nc1ccc(N=Nc2ccccc2)cc1,,-19.5% (inactive)
O=S(=O)(O)c1cc(O)ccc1O,,-9.91% (inactive)
CC1=NN=C(c2ccc(N)cc2)c2cc3c(cc2C1)OCO3,89.1 µM (active),-34.2% (inactive)
CN1CCC2(CC1)CCN(C(=O)c1ccco1)CC2,,1.62% (inactive)
O=C1OC2(c3cc(Br)c(O)cc3Oc3c2cc(Br)c(O)[c]3[Hg])c2ccccc21 (configuration not stated),3.98 µM (active),
C[C@]12CCC3C(CC[C@H]4C[C@H](O)CC[C@]34C)[C@@H]1CC[C@@H]2C(=O)CO (some centres not stated),,-7.64% (inactive)
